This is one part of a sample in which hits are shown more often than they occur.
Sm TGR inh – inhibitors of Schistosoma mansoni thioredoxin glutathione reductase. Potency, µM (titrated, usually from 114 µM), inactives show at the highest dose activity change, negative = inhibition, most hits filed as inhibitors. 360,000 compounds, 3% hits. purified TGR, DTNB reduction, TNB absorbance 405 nm. Q962Y6; note: potency is the fitted concentration of half-maximal effect; % is set by controls: 0 for no effect and ±100 for the full control effect; nearly all actives have a fitted effect of over 60% in size
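Kinetic colorimetric format: TGR-catalysed, NADPH-driven DTNB reduction monitored via TNB absorbance. Enzyme dispensed at 20 nM; compound exposure 15 min at room temperature before reaction start.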
TbPYK inhibitor – T. brucei pyruvate kinase inhibition. Q57TT1. TbPYK enzyme, Kinase-Glo Plus ATP luminescence, 45 min. Potency, µM (top dose mostly 76.8 µM), without a hit: top-dose activity, negative = inhibition, actives largely listed as inhibitors. 410,000 compounds, 0.12% hits; note: potency is the fitted concentration of half-maximal effect; % is set by controls: 0 for no effect and ±100 for the full control effect; nearly all actives have a fitted effect of over 50% in size
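Assay buffer: 50 mM TEA pH 7.2, 100 mM KCl, 10 mM MgCl2, 0.05% BSA, 0.01% Tween-20. Pyruvate kinase from T. brucei plus substrate met compound, then ADP (130 uM final). Luminescence was read post 45 min RT.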
FBPA Giardia inh – Giardia lamblia aldolase inhibition; purified Giardia FBPA; 290,000 compounds, 0.71% hits; A8B2U2; Potency, µM (series often up to 59.6 µM), for inactives: top-dose activity, negative = inhibition, actives largely listed as inhibitors; note: potency is the fitted concentration of half-maximal effect; % is set by controls: 0 for no effect and ±100 for the full control effect; nearly all actives have a fitted effect of over 55% in size
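40 nM FBPA preincubated 10 min at RT with compound (up to 57.5 uM final), then substrate plus GAPDH/TPI/NAD/arsenate coupling and diaphorase/resazurin added. Fluorescence read after 20 min at RT, 525/598 nm.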
LmPK inhibitor – blocks Leishmania mexicana pyruvate kinase activity; Q27686; Potency, µM (highest dose often 57.5 µM), for the others: at the top dose activity change, negative = inhibition, most hits filed as inhibitors; 290,000 compounds, 0.37% hits; AID 1721; purified LmPK, Kinase-Glo ATP luminescence, 1 h; note: potency is the fitted concentration of half-maximal effect; % is set by controls: 0 for no effect and ±100 for the full control effect
Target sequence (Q27686 whole entry, looked up): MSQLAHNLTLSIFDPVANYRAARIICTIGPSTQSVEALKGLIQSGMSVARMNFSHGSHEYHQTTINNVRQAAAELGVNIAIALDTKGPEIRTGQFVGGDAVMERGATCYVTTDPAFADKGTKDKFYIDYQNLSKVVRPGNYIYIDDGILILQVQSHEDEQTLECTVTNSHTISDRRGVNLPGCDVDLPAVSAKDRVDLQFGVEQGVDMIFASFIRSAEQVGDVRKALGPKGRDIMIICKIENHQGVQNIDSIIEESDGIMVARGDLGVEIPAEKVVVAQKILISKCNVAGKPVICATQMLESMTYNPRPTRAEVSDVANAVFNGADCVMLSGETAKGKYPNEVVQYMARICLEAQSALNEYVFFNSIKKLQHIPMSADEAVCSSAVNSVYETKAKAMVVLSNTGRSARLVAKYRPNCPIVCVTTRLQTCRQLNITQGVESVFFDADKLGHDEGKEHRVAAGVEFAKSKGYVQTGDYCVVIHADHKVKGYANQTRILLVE
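Pyruvate kinase activity monitored as ATP production (luciferase luminescence). Conditions: 0.1 nM enzyme, 0.5 mM PEP, 0.1 mM ADP, 1 h, RT; normalized against uninhibited and no-enzyme wells.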
Shiga toxin inh – blocks Shiga toxin action in Vero cells; Vero cells, Shiga toxin protein synthesis inhibition reporter; 290,000 compounds, 9.2% hits; inhibition, % at 38.7 µM; in the data active = inhibition mostly above about 28%, no sharp cut-off; inactive = mostly below about 43%; note: 0% is about no effect
CHX counter – counter-screen hit for Shiga toxin inhibitors, cycloheximide. cell reporter, cycloheximide protein synthesis inhibition counterscreen. max response, %. 300,000 compounds, 12% hits. AID 2314; in the data active = max response mostly above about 13%, no sharp cut-off; inactive = mostly below about 14%; note: read at 38.3 µM for the half of the compounds with a filed dose; 0% is about no effect
The depositor's hits bear a star; ? = inconclusive; / = no result shown; [ ] = dose if it differs, or a comment. Unless noted, calls come from the whole dose curve; as a rule, active = well fitted curve in the direction sought with a large enough effect; inconclusive = small, poorly fitted or top-dose-only effect, or another doubt; inactive = no such curve, though single readings can be large; an effect the other way counts as inactive or inconclusive.

SMILES | Sm TGR inh | TbPYK inhibitor | FBPA Giardia inh | LmPK inhibitor | Shiga toxin inh | CHX counter
c1ccc(-c2cn(CC3CCCCC3)nn2)cc1 | -4% | 6% | 18% | -8% | 45* | 37*
O=C(COC(=O)c1ccco1)Nc1nc2ccccc2s1 | 8% | -1% | -11% | 0% | 32 | 21*
CC(C)(C)OC(=O)N/N=C/c1ccc(N2CCOCC2)s1 | -26% | -9% | 6% | -1% | 89* | 55*
COc1cccc(Nc2nc(N)nc(C(F)(F)F)n2)c1 | -32% | 2% | -7% | 0% | 59 | 16
Cc1ccc(NC(=O)CCc2c(C)nn(-c3ccc(N4CCOCC4)nn3)c2C)cc1F | 4% | -1% | / | 4% | 69* | 41*
CCN1CCN(S(=O)(=O)c2ccc(C(=O)Nc3sc4c(c3C(N)=O)CCN(CC)C4)cc2)CC1 | -24% | -3% | / | -12% | -35 | -5
COc1ccc(C(c2c(NC(=O)c3ccco3)sc(C)c2C)N2CCOCC2)cc1OC (stereo not drawn) | ? | -8% | / | / | / | /
COc1cccc(N2C(=O)NC(=O)/C(=C/c3ccc4c5c(cccc35)CC4)C2=O)c1 | 25µM* | / | -28% | 3% | 12 | 15
N#Cc1nc(COc2ccc(F)cc2)oc1N1CCCCC1 | / | -5% | -7% | 3% | 65 | 27*
Cc1ncc(C[n+]2csc(CCOC(=O)CC34CC5CC(CC(C5)C3)C4)c2C)c(N)n1 | 45µM* | -3% | -20% | 0% | -10 | -1
CC(=O)c1cccc(NC(=O)Nc2ccccc2)c1 | -11% | 3% | 1% | -1% | 62* | 26*
COc1ccc(/C=C2/C(=O)N(c3c(F)c(F)c(F)c(F)c3F)N=C2C)cc1 | -13% | -17% | 3% | -4% | / | 20*
Cc1ccc(S(=O)(=O)/N=C2\C=C(Nc3cccc(C(=O)O)c3)C(=O)c3ccccc32)cc1 | -31% | -14% | 0.25µM* | -11% | 35 | 6
O=C(Nc1cccc(NC(=O)C2CCCO2)c1)C1CCCO1 (stereo not drawn) | ? | 1% | / | -4% | -4 | -4
CC/C(=N\Nc1ccccc1)c1c(O)[nH]c(=O)[nH]c1=O | 5% | -2% | 4% | 4% | -13 | 2
COC(=O)c1ccccc1NC(=O)c1cc(C2CC2)on1 | 2% | -8% | 4% | 1% | 22 | 0
CCOc1ccc(/C=N/OCC(=O)Nc2ccc(OCc3ccccc3)cc2)cc1OC | -9% | -18% | 2% | -6% | 37 | 17*
O=C(CSc1nnc(-c2ccc(Br)o2)n1Cc1ccccc1)c1ccccc1F | 35µM* | -13% | 0% | -2% | -12 | -1
Cc1cccc(/C=c2\s/c(=C\C(=O)C(C)(C)C)[nH]c2=O)c1 | -4% | -5% | 13% | 4% | 41 | 23*
Cc1ccc(/C=C/C(=O)OCC(=O)Nc2cccnc2Cl)o1 | / | -11% | / | / | / | /
COc1c(C)cc(Br)cc1C(=O)NC(=S)Nc1ccc(Cl)c(C(=O)O)c1 | -31% | 4% | ? | 10% | 102 | 22
O=C1CC(N2CCN(c3ccccc3)CC2)C(=O)N1c1cccc(Cl)c1 (stereo not drawn) | ? | 1% | -5% | 3% | 11 | 6
C=CCn1c(=O)c2ccccc2n2c(SCc3nc4ccccc4s3)nnc12 | 2% | -6% | -11% | -10% | 131* | 45*
Cc1cc(C)cc(NC(=O)CN(c2cc(C(F)(F)F)ccc2Cl)S(=O)(=O)c2ccccc2)c1 | 1% | 6% | / | / | / | /
CCCCN(Cc1nc2ccccc2c(=O)[nH]1)C(=O)c1nn(C)c(=O)c2ccccc12 | -1% | 2% | / | / | / | /
SMILES | Sm TGR inh | TbPYK inhibitor | FBPA Giardia inh | LmPK inhibitor | Shiga toxin inh | CHX counter
CC(=O)Nc1ccc2c(c1)nc(C)n2-c1ccccc1 | 0% | 7% | 0% | 5% | 36 | 13*
CCC(C)NC(=O)c1cccc(C)c1 (stereo not drawn) | -1% | 2% | 2% | 8% | 2 | -4
CC(C)(C)c1ccc(/C=C/C(=O)N2CCOCC2)cc1 | -3% | -2% | -5% | 4% | 113* | 66*
Cc1cc(C(=O)CCl)c(C)n1Cc1ccco1 | 4µM* | -5% | -3% | -11% | 43 | 21
CCOC(=O)C1CCN(Cc2ccccc2C(F)(F)F)CC1 | -25% | 20% | -20% | -5% | -16 | -1
CC(=O)[C@H]1CC[C@H]2C3CC[C@H]4C[C@](C)(O)CC[C@]4(C)C3CC[C@]12C (stereo partly drawn) | / | / | 3% | / | -3 | -4
O=C(COC(=O)c1cccs1)NCCc1ccc(F)cc1 | -3% | -7% | / | / | / | /
CCOC(=O)C1CCN(C(=O)CCCOc2ccccc2)CC1 | 7% | -6% | 2% | -8% | 64* | 36*
CCOC(=O)c1c(C)[nH]c(C(C)=NNC(=O)c2cccs2)c1C | / | -6% | / | / | / | /
CCOc1cccc(/C=C/c2ccc3cccc(O)c3n2)c1OC | 2% | 3% | 23% | 2% | 93* | 52*
C/C=C/C=C/C(=O)Nc1nccs1 | 35µM* | -16% | -9% | -1% | 8 | 17*
CCCn1c(SCC(=O)NCc2ccco2)nnc1C(C)C | ? | -1% | -9%[12.9 µM] | 7% | 9 | 8
O=C(N/N=C/c1c(O)n(C2CCCCC2)c(=S)[nH]c1=O)c1ccccc1 | -30% | -2% | 25% | -5% | 48* | 22
CCOc1ccccc1NC(=O)CCS(=O)(=O)c1ccc(OC)cc1 | -23% | 4% | -6% | 7% | 29 | -1
CCCCC(=O)N(C)c1c(CC)nc2c(OCC(=O)C(C)(C)C)cccn12 | / | -1% | / | / | / | /
COc1ccc(-n2nc(C(=O)NCC(=O)N3CCN(C)CC3)c3ccccc3c2=O)cc1 | 3% | 0% | -7% | 1% | -3 | 2
COc1ccc(/C=C/C(=O)c2cccs2)cc1OC | / | / | -14% | / | / | /
Cc1cccc(NC(=O)c2cnc3sccn3c2=O)n1 | / | 0% | / | / | / | /
O=S(=O)(N/N=C1\CC(c2ccccc2)Oc2ccccc21)c1ccccc1 (stereo not drawn) | 14% | -3% | 1% | 5% | 35 | 18
CSc1nc(O)c(C(c2ccc(F)cc2)c2c(O)nc(SC)[nH]c2=O)c(=O)[nH]1 | / | -5% | / | / | / | /
CCOC(=O)C1=C(C)NC(C)=C(C(=O)OCC)C1C(=O)OCC(=O)Nc1ccc(NC(C)=O)cc1 | / | 3% | / | / | / | /
NS(=O)(=O)c1ccc2nc(NC(=O)c3ccc4c(c3)OCCO4)sc2c1 | -4% | 1% | / | 1% | -11 | -2
CN(CC(=O)N1CCCCCC1)S(=O)(=O)c1ccc(F)cc1 | 10% | 1% | 0% | -1% | 105* | 39*
Cc1ccccc1Nc1ncc(C#N)c(N)n1 | -2% | 7% | -5% | -6% | 33* | 16
Nc1nc(N)nc(-c2ccc(Oc3ccccc3)cc2)n1 | 5% | -3% | 1% | -2% | 26 | 28

Bioassay records deposited in PubChem by National Center for Advancing Translational Sciences (NCATS).
